# In ChEMBL document CHEMBL3988442, “University of Dundee, Small-Polar-MMV Screening Library” (2021):
# About 950 (1.4%) of roughly 69,000 compounds showed an effect of 50% or more. The sample holds strong results, similar compounds and a random draw of the others, so the mix is not that of the screen.
# Tested on: Mycobacterium tuberculosis
# Test: Cornell M. t heat shock assay; note: in the data most compounds retested in dose-response had high values
# Format: functional, organism-based
# Set-up: dose or concentration left out as unconfirmed
row,SMILES,Percent Effect [%]
1,O=C(O)C(F)(F)F.O=C(c1cscn1)N1CCc2ncnc(-c3cccnc3)c2CC1,-9.91
2,Cc1nc(C)n(CC2CCCN2Cc2nc3ccccc3c(=O)[nH]2)n1 (stereo not given),-31.26
3,CC(C)c1nc2c(n1C)CCN(Cc1cccc(OCC(N)=O)c1)C2,-13.93
4,O=C(CCC(=O)N1CCC(c2noc3cc(F)ccc23)CC1)NC1CC1,83.45
5,OC1(CN2CCOC(CNc3cccnn3)C2)CCCCC1 (stereo not given),9.895
6,CCN1CCOCC12CCN(C(=O)Cc1ccccc1)CC2.O=C(O)C(F)(F)F,-16.25
7,COCCC(C)NS(=O)(=O)c1ccc(C)c(N(C)C)c1 (stereo not given),1.91
8,Fc1ccccc1CC1CCN(Cc2nccs2)CC1,7.97
9,O=C(NC1CCCCC1)N1CCc2onc(COc3cccnc3)c2C1.O=C(O)C(F)(F)F,9.654
10,Br.Cc1ccc(C(=O)CN(C2=NCCCCC2)c2ccccc2)cc1,26.5
11,Cc1csc(NC(=O)c2cnc(C3CCNCC3)cn2)n1.Cl,-24.76
12,CN1CC[C@H]2[C@H](C[C@@H](CN3CCCC3)N2c2nccs2)C1.O=C(O)C(F)(F)F.O=C(O)C(F)(F)F.O=C(O)C(F)(F)F,17.76
13,Cc1c(CN2CC[C@@H](N3CCC(O)CC3)[C@H](O)C2)[nH]c2ccc(Cl)cc12,15.96
14,CC1(c2ccccc2)CCCN(Cc2nnc(-c3cccnc3)o2)C1 (stereo not given),31.3
15,Cc1nc(C2CCN(C)CC2)cc(N2CCOc3ccc(Cl)cc3C2)n1,-13.3
16,CN(C)C(=O)CCCNc1ncc2c(n1)CCN2c1ccccc1,14.48
17,Cc1cc(=O)[nH]c(-n2nc(-c3cccs3)cc2N)n1,94.15
18,O=C(O)C(F)(F)F.O=C(O)C(F)(F)F.c1cnn(CCCO[C@@H]2CC[C@H]3[C@H]2OCCN3CC2CC2)c1,-27.44
19,CN(C)CC(=O)N1CCC2(CCc3ccc(-c4ccncc4)cc32)CC1.O=C(O)C(F)(F)F.O=C(O)C(F)(F)F,-52.11
20,O=C(O)C(F)(F)F.c1cnc(N2CCO[C@H]3[C@H](OCC4CC4)CC[C@@H]32)nc1,10.71
21,Cc1nn(C)cc1S(=O)(=O)NCC(c1ccccc1)N1CCCCCC1.Cl (stereo not given),-15.55
22,Cc1noc(C)c1CN1CCc2ncnc(-c3ccncc3)c2CC1.O=C(O)C(F)(F)F.O=C(O)C(F)(F)F,7.897

row,SMILES,Percent Effect [%]
1,CCCc1cc(C(=O)NCCC2=CCCCC2)[nH]n1,8.132
2,CC(C)Cn1cc(C(=O)NC2CCS(=O)(=O)C2)c2ccccc2c1=O (stereo not given),1.323
3,Cc1nc2ccccc2nc1CN(C)CC1CCCN1c1cccnn1 (stereo not given),18.99
4,Cc1noc(C(C)C)c1C(=O)NCCCN1CCNCC1.Cl,0.9177
5,COc1ccc2c(c1)CN(Cc1nc3ccsc3c(=O)[nH]1)CC2,63.99
6,Cc1cs/c(=N/C(=O)c2csc(NCC(C)C)n2)[nH]1,102.2
7,O=C(CC1CC1)N1C[C@@H]2CCN(c3cnccn3)C[C@@H]2C1.O=C(O)C(F)(F)F,-16.38
8,CN1CC(=O)N(c2ccsc2)CC12CCN(C(=O)Nc1ccccc1)C2.O=C(O)C(F)(F)F (stereo not given),-18.81
9,Cc1csc(CN2CCC[C@]3(C[C@@H](Oc4ccccn4)CO3)C2)n1.O=C(O)C(F)(F)F.O=C(O)C(F)(F)F,-18.33
10,Cc1nc(C2CCCN2CCc2ccccn2)no1 (stereo not given),-5.804
11,COc1ccc(CN2CC(O)CN(C(=O)OCC(C)C)CC2=O)cc1 (stereo not given),43.83
12,Cc1cc(Cl)ccc1-n1ncc(C(=O)N(C)CCc2ccccn2)c1N,67.07
13,Cn1cc(CN2CCCC23CCN(C(=O)c2ccncc2)CC3)cn1.O=C(O)C(F)(F)F,-22.55
14,COC1COC2(CCN(Cc3ccc(Cl)cc3)CC2)C1.O=C(O)C(F)(F)F (stereo not given),-23.85
15,Cc1nc(CN2CCCC(N(C)c3ccc(C#N)cn3)C2)no1 (stereo not given),-30.96
16,O=C(Nc1ccccc1)c1ccc2c(c1)C1(CCCCC1)CN2.O=C(O)C(F)(F)F,67.01
17,CCCN(CC1CC1)C(=O)CN1CCCC1c1cnn(C)c1 (stereo not given),3.305
18,Cc1cnc(CN2CCCCC2c2nc(-c3ccccc3)no2)cn1 (stereo not given),5.875
19,Cc1noc(CS(=O)(=O)C(C)C(=O)N(C)c2ccccc2)n1 (stereo not given),6.585
20,CCCC(=O)N1CCCC(c2cc3cccnc3c(O)n2)C1 (stereo not given),-27.54
21,COCCN1CCC2(CC1)CC(OCC1CC1)c1ccc(C)cc12 (stereo not given),53.27
22,Fc1ccccc1CC1CCN(Cc2cscn2)CC1,-8.017

row,SMILES,Percent Effect [%]
1,O=C(CCCNC(=O)NCC1CCCO1)Nc1ccc(Cl)cc1 (stereo not given),40.56
2,CCCC(O)CN1CCC(=O)N(CC)Cc2cc3c(cc21)OCO3 (stereo not given),53.46
3,CCN1CCC(CC(=O)NCC(O)c2cccc(OC)c2)CC1 (stereo not given),93.38
4,Cc1csc(Nc2cc(C3CCCCN3C)nc(C)n2)n1 (stereo not given),-8.179
5,c1ccc(-c2nnc(CNCC3CCCN3c3cccnn3)o2)cc1 (stereo not given),-22.96
6,COCCN1C(=O)CC(N2CCN(c3ccc(F)cc3)CC2)C1=O (stereo not given),-16.16
7,Cc1oncc1C(=O)N[C@@H]1CN(Cc2ccco2)C[C@@H]2CCCO[C@@H]21.O=C(O)C(F)(F)F,4.265
8,O=C(O)C(F)(F)F.O=C(c1cscn1)N1CC[C@@H]2[C@@H]1CCN2CC1CCOCC1,39.35
9,CC(C)c1nn(C)c(N(C)C)c1CNCc1cccc2cccnc12.Cl,16.12
10,Cn1cccc1CNCC1CCCn2cc(C(C)(C)C)nc21 (stereo not given),1.286
11,CCCN(CCn1c(=O)oc2ccccc21)CC1CC1,105
12,O=C(NCC1CC1)c1nnc2ccc(Cl)cc2n1,102.8
13,CCc1oc(C(=O)N2CC[C@H]3CC[C@@H](C2)N3)cc1CN(CC)CC,-18.46
14,Cn1cc(N2CC3(COCCN(Cc4ccccn4)C3)OCC2=O)cn1.O=C(O)C(F)(F)F (stereo not given),-20.33
15,CCn1nc(C)c2nc(C)nc(NC3CCCC3)c21,69.93
16,Cl.Cn1ccnc1C1(O)CCN(C(=O)CCc2ccccc2)CC1,1.719
17,CCCn1c(NCCc2ccccc2)nc2c(C)nn(C)c2c1=O,22.06
18,CCCc1noc(CS(=O)(=O)CC(=O)NC(C)CCC)n1 (stereo not given),60.91
19,Cl.FC(F)CNc1cnc(C2CCNCC2)cn1,9.975
20,CC(C)CN1C(=O)C2(CCN(Cc3cccs3)C2)c2ccccc21.O=C(O)C(F)(F)F (stereo not given),9.511
21,N[C@@H]1CCC[C@@H](Oc2ccc(F)cc2Oc2cccc(F)c2)[C@@H]1O,1.479
